TRPM1 prom inh = inhibitors of MITF-dependent TRPM1 promoter reporter, primary screen, cell-based, SK-MEL-5, single point, luciferase. SK-MEL-5 TRPM1 promoter luciferase, 24 h. AID 488899, 2010. inhibition, % at 12.5 µM. 330,000 compounds, 0.83% hits;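 active = mean inhibition across replicates of 60% or more, whatever share of single replicates reaches that level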
Shn3 3UTR inh = reduction of Shn3 3'UTR firefly luciferase signal, primary screen, Schnurri-3 inhibitor project, cell-based, Clone20 osteoblasts, set 2 | Clone20 osteoblast Shn3 3'UTR firefly luciferase, 24 h | inhibition, % at 12.5 µM | 360,000 compounds, 0.52% hits;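 active = mean inhibition of at least 75% with every replicate also reaching 75%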;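 note: 0% = median of neutral control wells and 100% = pilot-screen positive control compound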
HIF-2a inh = HIF-2a reporter inhibitors, primary screen, luminescence, 786-0 RCC cells; 786-0 RCC cells HIF-2a reporter, luciferase luminescence, overnight; inhibition, % at 18.8 µM; 360,000 compounds, 0.72% hits; AID 624352, 2012;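 active = inhibition of the luminescence signal of 40% or more relative to plate controls, in a single-dose primary screen at 18.75 µM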
LMP1 NFkB inh = EBV LMP1-driven NF-kappaB luciferase reporter inhibitors, primary screen, cell-based, luminescence, single point. LMP1-induced NF-kappaB luciferase reporter cells. inhibition, % at 12.5 µM. 350,000 compounds, 0.69% hits; in the data active = inhibition above about 41%;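 note: 0% = neutral control wells and 100% = reference inhibitor control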
Peg3 prom inh = Peg3 promoter-driven luciferase inhibitors, primary screen, cell-based, HeLa, luciferase luminescence. 360,000 compounds, 1.7% hits. inhibition, % at 20 µM. HeLa PEG-Prom luciferase reporter, overnight. AID 588405, 2011;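 active = inhibition of at least 50% at 20 µM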
PAX8 inh HTS = inhibitors of PAX8-driven TPO luciferase reporter, primary screen, RMG-I cells, single concentration; SteadyGlo, 24 h; inhibition, % at 12.6 µM; 360,000 compounds, 1.2% hits;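 active = mean replicate inhibition at least 60% with every replicate also reaching 60%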;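 note: luciferase light reporting Pax8 driven TPO promoter activity; plate controls were median of neutral control wells for no effect and mitoxantrone controls for full effect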
Numbers without * were called inactive; . = no result shown. Rows were chosen to be rich in hits. Some 2.8% of all compounds tested hit in one or more screens of this group.

SMILES | TRPM1 prom inh | Shn3 3UTR inh | HIF-2a inh | LMP1 NFkB inh | Peg3 prom inh | PAX8 inh HTS
N#Cc1ccc(-c2ccc([C@H]3[C@@H](CO)N4CCCCN(C(=O)Cc5ccccc5)C[C@@H]34)cc2)cc1 | . | . | . | . | . | 2.7
O=C(Cc1cccnc1)N1CCCCN2[C@H](C1)[C@H](c1ccc(/C=C/c3ccccc3)cc1)[C@@H]2CO | . | . | . | . | . | 80.8*
CN1[C@@H](CO)[C@@H]2c3ccccc3NC[C@@H]21 | . | . | . | . | . | 2.4
CC(C)(O)/C=C/C(=O)[C@](C)(O)C1[C@H](O)C[C@@]2(C)C3CC=C4C(C[C@H](O)[C@@H](O)C4(C)C)[C@]3(C)C(=O)C[C@]12C (some centres not stated) | 70.7* | 46.0 | 30.5 | 26.9 | 61.2* | .
COc1cc2c(c(OC)c1OC)-c1ccc(O)c(=O)cc1[C@@H](NC(C)=O)CC2 | 6.3 | -2.9 | 10.6 | -0.6 | 16.6 | 9.6
O=C(Cc1ccccn1)N1CCCCN2[C@H](C1)[C@@H](c1ccc(-c3ccccc3)cc1)[C@@H]2CO | . | . | . | . | . | -2.7
COc1ccc(-n2nnnc2C(c2cccs2)N2CCC(n3c(=O)[nH]c4ccccc43)CC2)cc1 (configuration not stated) | . | 30.2 | -23.4 | . | 70.6* | 70.8*
CC=Cc1ccc2n(c1=O)C[C@H]1[C@H](CO)[C@@H](C(=O)OC)[C@@H]2N1CC1CCCCC1 (mixture of isomers) | . | . | . | . | . | 11.7
CCCNC(=O)N1[C@@H]2c3ccc(-c4cccc(C(=O)N(C)C)c4)c(=O)n3C[C@H]1[C@H](CO)[C@H]2C(=O)O | . | . | . | . | . | -7.8
CC(C)(C)c1cc(C=C(C#N)C#N)cc(C(C)(C)C)c1O | 83.7* | 92.8* | -23.5 | 23.6 | 56.2* | 108.5*
CCCCCc1nc2c(c(=O)c3ccccc3n2C)c(=O)n1C1CCCCCC1 | 7.8 | 90.1* | -3.3 | 0.9 | 71.9* | .
CC(=O)[C@H]1CCC2C3CC[C@H]4C[C@@H](O)CC[C@]4(C)C3CC[C@@]21C (some centres not stated) | 0.0 | 10.7 | 3.4 | 1.4 | 29.9 | -21.8
CC(=O)O[C@H]1CCC2C3CC[C@H]4[C@@H](O)[C@H](O)CC[C@]4(C)C3CC[C@@]21C (some centres not stated) | 5.3 | 96.2* | -0.2 | 0.5 | 7.5 | -3.6
COc1ccc(CCNCc2ccccc2F)cc1OC | 0.9 | 14.5 | 5.9 | -3.1 | 18.4 | .
C[N+]1(C)C2CCC1CC(OC(=O)C(CO)c1ccccc1)C2 (configuration not stated) | 14.0 | -3.8 | 11.7 | 1.5 | 5.0 | -17.5
O=c1[nH]c2ccccc2n1C1CCN(C(c2cccs2)c2nnnn2-c2ccc3c(c2)OCCO3)CC1 (configuration not stated) | . | 61.0 | -35.7 | . | 76.6* | 95.9*
O=C(O)[C@H]1[C@H](CO)[C@H]2Cn3c(ccc(-c4cccnc4)c3=O)[C@@H]1N2S(=O)(=O)c1ccccc1F | . | . | . | . | . | -25.0
Cn1ncnc2c(=O)n(C)c(=O)nc1-2 | 103.0* | 96.6* | 82.2* | 90.4* | 104.8* | .
C[C@]12CCC3C(CCC4=CC(O)CC[C@@]43/C=N/O)C1(O)CCC2C1=CC(=O)OC1 (some centres not stated) | 85.5* | 14.0 | 30.7 | 3.3 | 104.9* | 109.2*
O=C(Cc1ccncc1)N1CCCCN2[C@H](CO)[C@@H](c3ccc(C#Cc4ccccc4F)cc3)[C@@H]2C1 | . | . | . | . | . | 18.9
O=C(Cc1ccncc1)N1CCCCN2[C@H](C1)[C@@H](c1ccc(C#Cc3ccccc3F)cc1)[C@@H]2CO | . | . | . | . | . | -13.0
CN1CN(c2ccccc2)C2(CCN(CCCSc3ccccc3NC(=O)/C=C/c3ccccc3)CC2)C1=O | 68.9* | 58.9 | -141.4 | 10.6 | 32.3 | 6.5
O=C(Cc1ccccn1)N1CCCCN2[C@@H](CO)[C@H](c3ccc(-c4ccccc4F)cc3)[C@@H]2C1 | . | . | . | . | . | 67.2*
O=c1[nH]c2ccccc2n1C1CCN(C(c2nnnn2-c2ccc3c(c2)OCCO3)C2CC2)CC1 (configuration not stated) | . | 12.2 | 7.4 | . | 77.9* | 86.2*
O=C(Cc1ccccn1)N1CCCCN2[C@@H](CO)[C@@H](c3ccc(-c4ccccc4F)cc3)[C@@H]2C1 | . | . | . | . | . | 98.6*
SMILES | TRPM1 prom inh | Shn3 3UTR inh | HIF-2a inh | LMP1 NFkB inh | Peg3 prom inh | PAX8 inh HTS
O=C(Cc1ccncc1)N1CCCCN2[C@@H](CO)[C@H](c3ccc(C#Cc4ccccc4F)cc3)[C@@H]2C1 | . | . | . | . | . | 5.0
Cc1ccc(C(O)(c2ccc(C)c(C)c2)C2CN3CCC2CC3)cc1C (configuration not stated) | 82.5* | -7.9 | 17.5 | 2.3 | 98.1* | 21.3
COc1ccc(O)c2c(=O)c3c(OC)cc4c(c3oc12)C1C=COC1O4 (configuration not stated) | 25.3 | 12.3 | 13.4 | 64.5* | 20.4 | .
O=C(NCCN1CCC2(CC1)C(=O)NCN2c1ccccc1)c1cccc2c1-c1ccccc1C2=O | . | . | . | . | . | -2.4
O=C(O)CCCc1ccc(N(CCCl)CCCl)cc1 | 8.7 | 25.3 | -0.9 | 17.5 | 6.0 | -12.6
CSCCC(c1nnnn1-c1ccc2c(c1)OCCO2)N1CCC(n2c(=O)[nH]c3ccccc32)CC1 (configuration not stated) | . | 73.0 | -2.4 | . | 74.7* | 93.4*
O=C1NCN(c2ccccc2)C12CCN(C(c1ccccc1)c1nnnn1-c1ccc3c(c1)OCCO3)CC2 (configuration not stated) | . | -3.0 | -12.3 | . | 25.2 | 15.1
Cc1cc2c(C(C)C)c(O)c(O)c(C=O)c2c(O)c1-c1c(C)cc2c(C(C)C)c(O)c(O)c(C=O)c2c1O | . | 92.3* | 89.1* | . | 94.2* | 103.8*
COCC#Cc1ccc([C@H]2[C@H](CO)N3CCCCN(C(=O)Cc4ccccn4)C[C@@H]23)cc1 | . | . | . | . | . | -13.8
CN(CC1COc2ccccc2O1)c1nc(-c2cccnc2)nc2ccccc12 (configuration not stated) | -17.5 | 23.6 | 15.6 | 0.7 | 50.8* | 34.2
COc1cc2c(c(OC)c1OC)-c1ccc(O)cc1C(NC(C)=O)CC2 (configuration not stated) | 61.3* | 25.1 | 13.1 | -4.5 | -37.9 | 79.8*
O=C(Cc1ccccn1)N1CCCCN2[C@H](CO)[C@H](c3ccc(-c4ccccc4F)cc3)[C@H]2C1 | . | . | . | . | . | -10.5
O=c1[nH]c2ccccc2n1C1CCN(C(c2ccccc2)c2nnnn2-c2ccc3c(c2)OCCO3)CC1 (configuration not stated) | . | 73.2 | -7.6 | . | 68.2* | 80.5*
COC(=O)[C@@H]1[C@@H](CO)[C@@H]2Cn3c(ccc(-c4cccc(F)c4)c3=O)[C@H]1N2Cc1ccccc1 | . | . | . | . | . | 7.3
COC(=O)[C@H]1[C@H](CO)[C@H]2Cn3c(ccc(-c4cccnc4)c3=O)[C@@H]1N2S(=O)(=O)c1ccccc1F | . | . | . | . | . | -16.4
COc1ccc(C#Cc2ccc([C@@H]3[C@@H](CO)N4CCCCN(C(=O)Cc5ccncc5)C[C@H]34)cc2)cc1 | . | . | . | . | . | -2.3
O=C(CF)N(O)c1ccc(C=Cc2ccccc2)cc1 | -19.1 | -2.9 | -217.5 | 87.9* | -322.1 | -164.7

Compound activity as filed in PubChem BioAssay.
